Test results reported in PubChem BioAssay AID1159580 (chemical genetic matrix, 2015).
Out of some 5,500 compounds screened, about 2,000 (36%) were called active. About 18% were inconclusive and are not listed. Some of the results follow. Unmarked numbers belong to inactive results. Cut-off read from the data, not from the text of the source: active = normalized growth mostly below about 0.91 (no sharp cut-off); inconclusive = no clear call, values can overlap the other calls; inactive = mostly above about 0.92.

Test: chemical genetic growth profiling, strain panel (AID 1159580);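 note: tested at 20 µM; growth read once vehicle control cultures reached saturation at 30 °C; 1 = growth at the plate median or of vehicle wells; lower values mean less growth of the strain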
Conditions: growth OD
[1] = S. cerevisiae deletion strains, locus YAL013W, strain DEP1, hits give low values
[2] = S. cerevisiae deletion strains, locus YBR229C, strain ROT2, hits give low values
[3] = S. cerevisiae deletion strains, locus YDL101C, strain DUN1, hits give low values
[4] = S. cerevisiae deletion strains, locus YDL134C, strain PPH21, hits give low values
[5] = S. cerevisiae deletion strains, locus YDR150W, strain NUM1, hits give low values
[6] = S. cerevisiae deletion strains, locus YEL061C, strain CIN8, hits give low values
[7] = S. cerevisiae deletion strains, locus YGR078C, strain PAC10, hits give low values
[8] = S. cerevisiae deletion strains, locus YHR030C, strain SLT2, hits give low values
[9] = S. cerevisiae deletion strains, locus YJR043C, strain POL32, hits give low values
[10] = S. cerevisiae deletion strains, locus YJR075W, strain HOC1, hits give low values
[11] = S. cerevisiae deletion strains, locus YLR039C, strain RIC1, hits give low values
[12] = S. cerevisiae deletion strains, locus YLR262C, strain YPT6, hits give low values
[13] = S. cerevisiae deletion strains, locus YMR263W, strain SAP30, hits give low values
[14] = S. cerevisiae deletion strains, locus YMR307W, strain GAS1, hits give low values
[15] = S. cerevisiae deletion strains, locus YNL153C, strain GIM3, hits give low values
[16] = S. cerevisiae deletion strains, locus YNL322C, strain KRE1, hits give low values
[17] = S. cerevisiae deletion strains, locus YOL006C, strain TOP1, hits give low values
[18] = S. cerevisiae deletion strains, locus YPL055C, strain LGE1, hits give low values
[19] = S. cerevisiae deletion strains, locus YPL241C, strain CIN2, hits give low values
[20] = S. cerevisiae strains, strain wild type, hits give low values
[21] = S. cerevisiae deletion strains, locus YHR087W, strain rtc3, hits give low values
[22] = S. cerevisiae deletion strains, locus YJL187C, strain SWE1, hits give low values
[23] = S. cerevisiae deletion strains, locus YLR058C, strain SHM2 (second series), hits give low values
[24] = S. cerevisiae deletion strains, locus YLR085C, strain ARP6, hits give low values
[25] = S. cerevisiae deletion strains, locus YML094W, strain GIM5, hits give low values
[26] = S. cerevisiae deletion strains, locus YMR219W, strain ESC1, hits give low values
[27] = S. cerevisiae deletion strains, locus YNL298W, strain CLA4 (second series), hits give low values
[28] = S. cerevisiae deletion strains, locus YNR030W, strain Alg12, hits give low values
[29] = S. cerevisiae deletion strains, locus YPR135W, strain CTF4, hits give low values

## CN(C)CCC[C@@]1(c2ccc(F)cc2)OCc2cc(C#N)ccc21
[1]
  normalized growth: 1.02
S. cerevisiae deletion strains, locus YBR021W, strain FUR4, hits give low values
  normalized growth: 1.02
[2]
  normalized growth: 1.01
S. cerevisiae deletion strains, locus YCL029C, strain bik1, hits give low values
  normalized growth: 1.02
S. cerevisiae deletion strains, locus YDL035C, strain GPR1, hits give low values
  normalized growth: 1.02
S. cerevisiae deletion strains, locus YDL074C, strain BRE1, hits give low values
  normalized growth: 1.02
[3]
  normalized growth: 1.02
[4]
  normalized growth: 1.01
S. cerevisiae deletion strains, locus YDL185W, strain tfp1, hits give low values
  normalized growth: 1.03
S. cerevisiae deletion strains, locus YDL192W, strain arf1, hits give low values
  normalized growth: 1.02
S. cerevisiae deletion strains, locus YDR101C, strain arx1, hits give low values
  normalized growth: 1.02
[5]
  normalized growth: 1.02
S. cerevisiae deletion strains, locus YDR162C, strain NBP2, hits give low values
  normalized growth: 1.01
S. cerevisiae deletion strains, locus YDR318W, strain mcm21, hits give low values
  normalized growth: 1.03
S. cerevisiae deletion strains, locus YDR388W, hits give low values
  normalized growth: 1.02
S. cerevisiae deletion strains, locus YDR502C, strain sam2, hits give low values
  normalized growth: 1.02
[6]
  normalized growth: 1.01
S. cerevisiae deletion strains, locus YER110C, hits give low values
  normalized growth: 1.03
S. cerevisiae deletion strains, locus YER155C, strain BEM2, hits give low values
  normalized growth: 1.01
S. cerevisiae deletion strains, locus YER167W, strain BCK2, hits give low values
  normalized growth: 1.02
S. cerevisiae deletion strains, locus YGL078C, strain dbp3, hits give low values
  normalized growth: 1.03
S. cerevisiae deletion strains, locus YGL086W, strain mad1, hits give low values
  normalized growth: 1.02
S. cerevisiae deletion strains, locus YGL248W, strain PDE1, hits give low values
  normalized growth: 1.02
[7]
  normalized growth: 1.03
S. cerevisiae deletion strains, locus YGR135W, strain pre9, hits give low values
  normalized growth: 1.03
S. cerevisiae deletion strains, locus YGR229C, strain SMI1, hits give low values
  normalized growth: 1.02
S. cerevisiae deletion strains, locus YGR252W, strain gcn5, hits give low values
  normalized growth: 1.06
[8]
  normalized growth: 1.01
S. cerevisiae deletion strains, locus YHR079C, strain IRE1 (second series), hits give low values
  normalized growth: 1.02
S. cerevisiae deletion strains, locus YHR094C, strain hxt1, hits give low values
  normalized growth: 1.02
S. cerevisiae deletion strains, locus YHR129C, strain ARP1, hits give low values
  normalized growth: 1.01
S. cerevisiae deletion strains, locus YHR200W, strain rpn10, hits give low values
  normalized growth: 1.02
S. cerevisiae deletion strains, locus YIL066C, strain RNR3, hits give low values
  normalized growth: 1.03
S. cerevisiae deletion strains, locus YIL073C, strain SPO22, hits give low values
  normalized growth: 1.06
S. cerevisiae deletion strains, locus YIL125W, strain kgd1, hits give low values
  normalized growth: 1.02
S. cerevisiae deletion strains, locus YIR030C, strain dcg1, hits give low values
  normalized growth: 1.02
S. cerevisiae deletion strains, locus YJL095W, strain BCK1, hits give low values
  normalized growth: 1.02
S. cerevisiae deletion strains, locus YJL134W, strain LCB3, hits give low values
  normalized growth: 1.03
S. cerevisiae deletion strains, locus YJL168C, strain set2, hits give low values
  normalized growth: 1.02
S. cerevisiae deletion strains, locus YJL187C, strain SWE1 (second series), hits give low values
  normalized growth: 1.02
[9]
  normalized growth: 1.01
[10]
  normalized growth: 1.01
S. cerevisiae deletion strains, locus YKL009W, strain mrt4, hits give low values
  normalized growth: 1.03
S. cerevisiae deletion strains, locus YKL068W, hits give low values
  normalized growth: 1.02
S. cerevisiae deletion strains, locus YKL085W, strain MDH1 (second series), hits give low values
  normalized growth: 0.999
S. cerevisiae deletion strains, locus YKL085W, strain MDH1, hits give low values
  normalized growth: 0.999
S. cerevisiae deletion strains, locus YKL190W, strain CNB1, hits give low values
  normalized growth: 1.03
S. cerevisiae deletion strains, locus YKR001C, strain vps1, hits give low values
  normalized growth: 1.03
[11]
  normalized growth: 1.04
S. cerevisiae deletion strains, locus YLR058C, strain SHM2, hits give low values
  normalized growth: 1.02
S. cerevisiae deletion strains, locus YLR102C, strain apc9, hits give low values
  normalized growth: 1.02
[12]
  normalized growth: 1.04
S. cerevisiae deletion strains, locus YLR268W, strain sec22, hits give low values
  normalized growth: 1.01
S. cerevisiae deletion strains, locus YLR330W, strain CHS5, hits give low values
  normalized growth: 1.01
S. cerevisiae deletion strains, locus YLR342W, strain FKS1 (second series), hits give low values
  normalized growth: 1.03
S. cerevisiae deletion strains, locus YLR371W, strain rom2, hits give low values
  normalized growth: 1.02
S. cerevisiae deletion strains, locus YLR418C, strain cdc73, hits give low values
  normalized growth: 1
S. cerevisiae deletion strains, locus YML016C, strain PPZ1, hits give low values
  normalized growth: 1.02
S. cerevisiae deletion strains, locus YML032C, strain rad52, hits give low values
  normalized growth: 1.02
S. cerevisiae deletion strains, locus YML124C, strain tub3, hits give low values
  normalized growth: 1.01
S. cerevisiae deletion strains, locus YMR078C, strain ctf18, hits give low values
  normalized growth: 1.03
S. cerevisiae deletion strains, locus YMR223W, strain ubp8, hits give low values
  normalized growth: 1.04
[13]
  normalized growth: 1.02
[14]
  normalized growth: 1.05
S. cerevisiae deletion strains, locus YNL067W, strain RPL9B, hits give low values
  normalized growth: 1.02
S. cerevisiae deletion strains, locus YNL128W, strain TEP1, hits give low values
  normalized growth: 1.02
[15]
  normalized growth: 1.01
S. cerevisiae deletion strains, locus YNL233W, strain BNI4, hits give low values
  normalized growth: 1.01
S. cerevisiae deletion strains, locus YNL250W, strain rad50, hits give low values
  normalized growth: 1.03
S. cerevisiae deletion strains, locus YNL271C, strain bni1, hits give low values
  normalized growth: 1.03
S. cerevisiae deletion strains, locus YNL298W, strain CLA4, hits give low values
  normalized growth: 1.04
S. cerevisiae deletion strains, locus YNL307C, strain MCK1, hits give low values
  normalized growth: 1.02
[16]
  normalized growth: 1.01
S. cerevisiae deletion strains, locus YNR052C, strain pop2, hits give low values
  normalized growth: 1.02
[17]
  normalized growth: 1.05
S. cerevisiae deletion strains, locus YOL012C, strain htz1
  normalized growth: 1.16
S. cerevisiae deletion strains, locus YOL147C, strain pex11, hits give low values
  normalized growth: 1.02
S. cerevisiae deletion strains, locus YOR061W, strain CKA2, hits give low values
  normalized growth: 1.02
S. cerevisiae deletion strains, locus YOR069W, strain VPS5, hits give low values
  normalized growth: 1.01
S. cerevisiae deletion strains, locus YOR136W, strain idh2, hits give low values
  normalized growth: 1.02
S. cerevisiae deletion strains, locus YOR144C, strain elg1, hits give low values
  normalized growth: 1.02
S. cerevisiae deletion strains, locus YOR184W, strain ser1, hits give low values
  normalized growth: 1.03
S. cerevisiae deletion strains, locus YOR316C, strain cot1, hits give low values
  normalized growth: 1.02
[18]
  normalized growth: 1.03
[19]
  normalized growth: 1.01
S. cerevisiae deletion strains, locus YPR119W, strain clb2, hits give low values
  normalized growth: 1.01
S. cerevisiae deletion strains, locus YPR141C, strain kar3, hits give low values
  normalized growth: 1.03
S. cerevisiae deletion strains, locus YPR163C, strain tif3, hits give low values
  normalized growth: 1.02
S. cerevisiae deletion strains, locus YPR167C, strain met16, hits give low values
  normalized growth: 1.02
S. cerevisiae deletion strains, strain wtn01, hits give low values
  normalized growth: 1.01
[20]
  normalized growth: 1.02

## CCCc1ccc(/C(C)=N\O)cc1
[1]
  normalized growth: 0.939
[2]
  normalized growth: 0.921 (active)
[3]
  normalized growth: 0.955
[4]
  normalized growth: 0.965
[5]
  normalized growth: 0.858
[6]
  normalized growth: 0.902 (active)
[7]
  normalized growth: 0.93
[8]
  normalized growth: 0.778
[21]
  normalized growth: 0.909 (active)
[22]
  normalized growth: 0.926 (active)
[9]
  normalized growth: 0.949
[10]
  normalized growth: 0.816 (active)
[11]
  normalized growth: 0.777 (active)
[23]
  normalized growth: 0.92 (active)
[24]
  normalized growth: 0.756 (active)
[12]
  normalized growth: 0.834
[25]
  normalized growth: 0.947
[26]
  normalized growth: 0.932 (active)
[13]
  normalized growth: 0.963
[14]
  normalized growth: 1.18
[15]
  normalized growth: 0.946
[27]
  normalized growth: 0.94
[16]
  normalized growth: 0.919 (active)
[28]
  normalized growth: 0.96
[17]
  normalized growth: 0.945
[18]
  normalized growth: 0.848
[19]
  normalized growth: 0.949
[29]
  normalized growth: 0.518 (active)

## CCCc1ccc(-c2nc(-c3ccc(C)cc3)no2)cc1
[1]
  normalized growth: 0.999
[2]
  normalized growth: 0.994
[3]
  normalized growth: 0.971
[5]
  normalized growth: 1.01
[6]
  normalized growth: 1.01
[7]
  normalized growth: 0.973
[8]
  normalized growth: 1
[21]
  normalized growth: 0.984
[22]
  normalized growth: 0.978
[9]
  normalized growth: 0.991
[10]
  normalized growth: 0.95
[11]
  normalized growth: 1.09
[23]
  normalized growth: 0.995
[24]
  normalized growth: 1.02
[12]
  normalized growth: 1.04
[25]
  normalized growth: 0.988
[26]
  normalized growth: 0.992
[13]
  normalized growth: 0.994
[14]
  normalized growth: 1.04
[15]
  normalized growth: 0.965
[27]
  normalized growth: 0.987
[16]
  normalized growth: 0.989
[28]
  normalized growth: 0.973
[18]
  normalized growth: 0.975
[19]
  normalized growth: 0.941
[29]
  normalized growth: 1.06
[20]
  normalized growth: 1.01

## C/C(=N/O)c1ccc2c(c1)C(C)(C)CCC2(C)C
[1]
  normalized growth: 1.01
[2]
  normalized growth: 0.987
S. cerevisiae deletion strains, locus YCL061C, strain MRC1, hits give low values
  normalized growth: 0.964
[3]
  normalized growth: 1.01
[4]
  normalized growth: 0.99
[5]
  normalized growth: 0.985
[6]
  normalized growth: 0.995
[7]
  normalized growth: 0.981
[8]
  normalized growth: 0.984
[21]
  normalized growth: 0.977
[22]
  normalized growth: 0.976
[9]
  normalized growth: 0.989
[10]
  normalized growth: 0.954
[11]
  normalized growth: 0.847
[23]
  normalized growth: 0.985
[24]
  normalized growth: 0.963
[12]
  normalized growth: 0.939
[25]
  normalized growth: 0.992
[26]
  normalized growth: 0.991
[13]
  normalized growth: 0.979
[14]
  normalized growth: 0.92
[15]
  normalized growth: 0.967
[27]
  normalized growth: 0.962
[16]
  normalized growth: 0.995
[28]
  normalized growth: 0.958
[18]
  normalized growth: 0.996
[19]
  normalized growth: 0.953
[29]
  normalized growth: 0.915
